Source: PubChem BioAssay (EPA / NIEHS)
Calls of active or inactive are those of the source. How the source made its calls: active means hit-call score of the fitted dose curve at least 0.9, where 1 is the maximum; inactive means score below 0.9.

Assay: ATG_FoxO_CIS: Attagene CIS-FACTORIAL HepG2 Assay for human Forkhead box O (FoxO) (AID 2282943)
Conditions: HepG2 Attagene cis-reporter, FoxO element, mRNA; actives raise or lower the signal
Method: ATG_CIS is a cell-based, multiplexed-readout assay that uses HepG2, a human liver cell line, with measurements taken at 24 hours after chemical dosing in a 24-well plate.ATG_FoxO_CIS is one of 52 assay component(s) measured or calculated from the ATG_CIS assay. It is designed to make measurements of mRNA induction, a form of inducible reporter, as detected with fluorescence intensity signals by Reverse transcription polymerase chain reaction (RT-PCR) and Capillary electrophoresis technology.Data from the assay component ATG_FoxO_CIS was analyzed into 1 assay endpoint. This assay endpoint, ATG_FoxO_CIS, was analyzed with bidirectional fitting relative to DMSO as the negative control and baseline of activity. Using a type of inducible reporter, measures of mRNA for gain or loss-of-signal activity can be used to understand the reporter gene at the transcription factor-level as they relate to the gene FOXO1 and FOXO3. Furthermore, this assay endpoint can be referred to as a primary readout, because this assay has produced multiple assay endpoints where this one serves a reporter gene function. To generalize the intended target to other relatable targets, this assay endpoint is annotated to the dna binding intended target family, where the subfamily is forkhead box protein.
Human liver HepG2 cells are transiently transfected with multiple reporter transcription units (MRTUs) in 6-well plates using FuGene 6 reagent (Roche; 3 ml FuGene/1 mg DNA). The MRTU constructs are regulated by a cis-regulating element (promoter). […] A major difference between the CIS and TRANS system is that in CIS activities of endogenous TFs are measured, whereas the TRANS assay evaluates changes in activities of exogenous, chimeric NR-Gal4 proteins. […] At the end of 24 hour incubation, total RNA was isolated using TriZol reagent (Invitrogen). The isolated RNA is then reverse-transcribed using oligo(dT) primer and Mo-MLV reverse transcriptase (Invitrogen) with DNAse I (Ambion) treatment for 30 min. The one-tenth of the produced cDNA was amplified by PCR using Taq DNA polymerase (Invitrogen) and two reporter sequence-specific primers. The PCR products were fluorescently labeled by primer extension with 6-arboxyfluorescein (6-FAM) 5'-labeled reporter sequence-specific primer (2 min at 95 C, 20 s at 68 C and 10 min at 72 C) and these products were digested with 5U of HpaI (New England Biolabs) for 2h at 37 C. The fragments were purified using Qiaquick PCR columns (Qiagen), analyzed on an ABI 3130xL genetic analyzer (Applied Biosystems) with peak positions identified by using a set of X-rhodamine (ROX)-labeled MapMarker1000 molecular weight standards (BioVentures). The raw capillary electrophoresis data was processed using Attagraph software (Attagene).

outcome, inactive:
CCc1ccccc1O, CN(CCO)S(=O)(=O)C(F)(F)C(F)(F)C(F)(F)C(F)(F)C(F)(F)C(F)(F)C(F)(F)C(F)(F)F, COc1ccc(C#N)cc1, CCCCCCCC(OC)OC, CCC1CO1 (stereo not given), CCc1cccc(CC)c1N(COC)C(=O)CS(=O)(=O)O, COC1=CC(=O)C[C@@H](C)[C@]12Oc1c(Cl)c(OC)cc(OC)c1C2=O, CC(=O)Nc1ccc(S(N)(=O)=O)cc1, Cn1sccc1=O, CC(C)c1c(C(=O)Nc2ccccc2)c(-c2ccccc2)c(-c2ccc(F)cc2)n1CC[C@@H](O)C[C@@H](O)CC(=O)O, Nc1ccc(O)c(C(=O)O)c1, CCC(C)c1ccccc1O (stereo not given), Cc1ccc(C(=O)c2ccccc2)cc1, O=C(O)C(=O)O, CC(C)(O)C(=O)c1ccccc1, CC(=O)Nc1ccc(O)cc1, CCCCc1ccc2ccccc2c1S(=O)(=O)O, C=CC(F)(F)C(F)(F)C(F)(F)C(F)(F)F, NNC(=O)CCCCC(=O)NN, O=C(NO)c1ccccc1, O=P(O)(O)CCC(F)(F)C(F)(F)C(F)(F)C(F)(F)C(F)(F)C(F)(F)C(F)(F)C(F)(F)F, NC(C(F)(F)F)C(F)(F)F, COC(=O)C(F)(F)C(F)(F)C(F)(F)C(F)(F)C(F)(F)F, CCC(C)c1nccnc1OC (stereo not given), CCCCC=O, c1ccc2c(c1)CCC2, O=c1cc(-c2ccccc2)oc2ccc3ccccc3c12, CC(C)C=O, O=S(=O)(O)c1ccccc1, C=Cc1ccc(O)c(OC)c1, O=C(Nc1cccc([N+](=O)[O-])c1)c1cc2ccccc2cc1O, O=C1c2ccc(O)c(O)c2C(=O)c2c(O)ccc(O)c21, COc1cccc(O)c1, OCC(CO)(CBr)CBr, CC1=NN(c2ccccc2)C(=O)C1, O=C(O)CCC(F)(F)C(F)(F)C(F)(F)C(F)(F)C(F)(F)C(F)(F)F, CC(C)(C)c1ccc(CCC=O)cc1, OCCN1CN(CCO)CN(CCO)C1

AC50, active:
O=C(CCCN1CCC(O)(c2ccc(Cl)cc2)CC1)c1ccc(F)cc1 52.7 µM, O=S(=O)(c1ccc(OCc2ccccc2)cc1)c1ccccc1O 50.8 µM
